PubChem BioAssay (NCATS)
Inconclusive results are not listed. Activity calls are given as the source filed them. Calls come from the whole dose curve; as a rule, active = well fitted inhibition curve with a large enough effect; inconclusive = small, poorly fitted or top-dose-only effect; inactive = flat fitted curve, though single readings scatter.

Assay: Cytometry Cell-Based qHTS for Inhibitors of the mTORC1 Signaling Pathway in MEF cells (AID 2668);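 for activity change, negative = inhibition: Tsc2-/- p53-/- mouse embryonic fibroblasts stably re-expressing wild-type Tsc2; percent cells positive for phospho-rpS6 Ser235/236 relative to propidium iodide stain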
Conditions: mTORC1 pathway readout; series mostly up to 38.3 µM; activity change, negative = inhibition: at the top concentration
From the text: NIH Molecular Libraries Probe Production Centers Network [MLPCN]
NIH Chemical Genomics Center [NCGC]
Assay Submitter (PI): Blenis, John; Hoffman, Greg; Harvard University
NCGC Assay Overview: The mammalian target of rapamycin (mTOR) is an intracellular serine/threonine kinase Aberrant regulation of mTOR signaling plays a causative role in a number of human diseases, including cancer, benign tumors such as lymphangioleiomyomatosis (LAM) and Tuberous Sclerosis Complex (TSC), and metabolic diseases such as diabetes and obesity. This project aims to identify inhibitors of ribosomal protein S6 (rpS6) phosphorylation. The phosphorylation of rpS6 is a key event downstream of mTOR activation. The assay uses a phospho-specific antibody of phospho-rpS6 to detect inhibitors of mTOR activation. Mutations in the Tsc1 and Tsc2 genes are the underlying genetic lesions responsible for TSC, causing constitutive activation of the mTORC1 pathway and leading to profound effects on cell metabolism. Aberrant metabolism in cancer has recently received significant attention as a target to develop therapeutic agents in the treatment of cancer.1 As Tsc2-/- cells have lost the ability to respond to energy and growth factor deprivation, these cells are unable to properly down regulate cellular biosynthetic processes in response to metabolic stress, and are thus extremely sensitive to glucose deprivation-induced death.2 A central goal of this project is to explore the unique cell survival and metabolic properties of cells with Tsc1 or Tsc2 by screening for compounds that selectively target the Tsc2-/- MEFs by screening both Tsc2-/- and WT MEF cell lines. We hope to better understand these aspects of TSC physiology in order to exploit them for therapeutic benefit.
NCGC Acumen Assay Protocol:
For quantitative high throughput analysis of mTORC1 signaling, we developed a cell-based assay for immuno-fluorescence based detection of rpS6 phosphorylation on the Acumen Explorer that will be used a platform for the primary small molecule screen. Mouse embryonic fibroblasts (MEFs) are cultured in 1536-well plates using DMEM + 10% FBS. Twenty-four hrs after plating, test compounds (solubilized in DMSO) are delivered and incubated with the cells for 24 hrs at 37 degree Celsius. Following the incubation, media with compound is aspirated and the cells are fixed in 4% paraformaldehyde (PFA) containing PBS + 0.2% TX-100. Next, PFA is aspirated, cells are washed two times with PBS plus 0.2% TX-100 and the cells are blocked for 1 hr at room temperature (blocking buffer: LiCOR Blocking Buffer plus 0.2% TX-100). This is followed by aspiration and staining with Alexa-488 conjugated-phospho-rpS6 Ser235/236 antibody for 2 hours at room temperature (Cell Signaling Technology # 4803, 1:50 dilution in blocking buffer). Cells are washed two times with PBS plus 0.2% TX-100, and stained with 10 uM propidium iodide (PI) for 20-25 minutes for cell number measurement (1:500 dilution of Hoescht staining is also added for IN Cell imaging). The plates are scanned on the Acumen Explorer laser scanning instrument (TTP Labtech) using the 488nm laser for simultaneous excitation of the Alexa-488 and PI. The fluorescence emission from the Alexa-488 conjugated rpS6 phospho-235/236 antibody staining is selected using a […] band pass filter. Fluorescence emission from the PI stain is selected using a 575-640 nm band pass filter. The normalized phospho-S6 staining is calculated as the ratio of the integrated Alexa 488 intensity divided by the integrated PI intensity for the single concentration rapamycin control (7.5 nM) and DMSO columns. […] Inhibition of the pathway is defined based on the normalized phospho-S6 intensity in rapamycin treated cells. […]
Potency is the fitted concentration of half-maximal effect.

| Compound | activity change, negative = inhibition | Potency |
| --- | --- | --- |
| C[C@H]1c2cccc(O)c2C(O)=C2C(=O)[C@]3(O)C(O)=C(C(N)=O)C(=O)[C@@H](N(C)C)[C@@H]3[C@@H](O)[C@@H]21 | 1.05% (inactive) |  |
| Nc1ccn([C@H]2CC[C@@H](CO)O2)c(=O)n1 | 1.58% (inactive) |  |
| CCOC(=O)c1ncn2c1CN(C)C(=O)c1cc(F)ccc1-2 | 8.71% (inactive) |  |
| CCC1(c2ccccc2)C(=O)NCNC1=O | 1.35% (inactive) |  |
| Cc1cnc(C(=O)NCCc2ccc(S(=O)(=O)NC(=O)NC3CCCCC3)cc2)cn1 | 4.31% (inactive) |  |
| CC(C)NCC(O)COc1ccc(CCOCC2CC2)cc1 (stereo not given) | -3.12% (inactive) |  |
| NC(=O)NO | -28.1% (inactive) |  |
| COc1ccc(CCN(C)CCCC(C#N)(c2ccc(OC)c(OC)c2)C(C)C)cc1OC (stereo not given) | -6.12% (inactive) |  |
| CCN1CCCC1CNC(=O)c1cc(S(=O)(=O)CC)c(N)cc1OC (stereo not given) | 1.01% (inactive) |  |
| CC(C(=O)O)c1cccc(C(=O)c2ccccc2)c1 (stereo not given) | 1.41% (inactive) |  |
| CCOC(=O)Nc1ccc(NCc2ccc(F)cc2)nc1N | -1.55% (inactive) |  |
| COc1cc2c(c(OC)c1OC)-c1ccc(OC)c(=O)cc1[C@@H](NC(C)=O)CC2 | -13.4% (inactive) |  |
| CC(C)NCC(O)c1ccc(O)c(O)c1 (stereo not given) |  | 13.1 µM (active) |
| NC12CC3CC(CC(C3)C1)C2 | -29% (inactive) |  |
| Cc1cc(C(C)(C)C)c(O)c(C)c1CC1=NCCN1 | -6.94% (inactive) |  |
| Cn1cnc2c1c(=O)[nH]c(=O)n2C | 1.39% (inactive) |  |
| CN1CCC(=C2c3ccccc3CC(=O)c3sccc32)CC1 | -4.88% (inactive) |  |
| CN(Cc1cnc2nc(N)nc(N)c2n1)c1ccc(C(=O)N[C@@H](CCC(=O)O)C(=O)O)cc1 | -24.2% (inactive) |  |
| Cc1cc(C(C)(C)C)cc(C)c1CC1=NCCN1 | 2.92% (inactive) |  |
| CCc1cccc2c3c([nH]c12)C(CC)(CC(=O)O)OCC3 (stereo not given) | 7.67% (inactive) |  |

| Compound | activity change, negative = inhibition | Potency |
| --- | --- | --- |
| O=C(C1CCCCC1)N1CC(=O)N2CCc3ccccc3C2C1 (stereo not given) | 4.01% (inactive) |  |
| Cn1c(=O)c2[nH]cnc2n(C)c1=O | -17.3% (inactive) |  |
| O=C(c1ccc(F)cc1)C1CCN(CCn2c(=O)[nH]c3ccccc3c2=O)CC1 | 2.99% (inactive) |  |
| Cc1cn([C@H]2C[C@H](N=[N+]=[N-])[C@@H](CO)O2)c(=O)[nH]c1=O | -3.07% (inactive) |  |
| NCCc1cnc[nH]1 | 2.29% (inactive) |  |
| Nc1c2c(nc3ccccc13)CCCC2 | -2.33% (inactive) |  |
| COc1cc2nc(N(C)CCCNC(=O)C3CCCO3)nc(N)c2cc1OC (stereo not given) | -5.12% (inactive) |  |
| Clc1ccc(C(c2ccccc2Cl)C(Cl)Cl)cc1 (stereo not given) | -10.3% (inactive) |  |
| CN1CCN(C2=Nc3cc(Cl)ccc3Nc3ccccc32)CC1 | -1.65% (inactive) |  |
| NCCS(=O)(=O)O | -1.5% (inactive) |  |
| CC(COc1ccccc1)N(CCCl)Cc1ccccc1 (stereo not given) | 0.112% (inactive) |  |
| CC(CCc1ccc(O)cc1)NCCc1ccc(O)c(O)c1 (stereo not given) | -5.65% (inactive) |  |
| NCCCCCC(=O)O | 1.59% (inactive) |  |
| O=C1Cc2cc(CCN3CCN(c4nsc5ccccc45)CC3)c(Cl)cc2N1 | -7.72% (inactive) |  |
| CN1C(C(=O)Nc2ccccn2)=C(O)c2ccccc2S1(=O)=O | -0.553% (inactive) |  |
| O=C1N(c2ccccc2)c2ccccc2C1(Cc1ccncc1)Cc1ccncc1 | -2.95% (inactive) |  |
| Cc1ccccc1N1C(=O)c2cc(S(N)(=O)=O)c(Cl)cc2NC1C (stereo not given) | 6.35% (inactive) |  |
| NC(=O)OCC(COC(N)=O)c1ccccc1 | -3.88% (inactive) |  |
| COc1nc(C)nc(Cl)c1NC1=NCCN1 | 6.78% (inactive) |  |
| COc1ccc(C2CNC(=O)C2)cc1OC1CCCC1 (stereo not given) | 10.9% (inactive) |  |
